Results: PubChem BioAssay AID371 (SRMLSC, 2006)
About 280 (8.5%) of roughly 3,300 compounds were called active.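 Rule for the calls: active = mean growth inhibition over the two runs of 50% or more; inactive = mean growth inhibition under 50%.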 The list comes from a sample in which actives are over-represented; it also holds similar structures and randomly drawn compounds.

Assay: A549 NSCLC cell proliferation inhibitors – ATP luminescence, human non-small cell lung line, primary screen (AID 371);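 note: compound exposure lasted 72 h before the ATP read; 0% = untreated cell signal and 100% = no luminescence left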
Conditions: at 10 µM, active compounds read high

Compound	growth inhibition
OCCOCCN1CCN(C(c2ccccc2)c2ccc(Cl)cc2)CC1 (stereo not given)	1.66% (inactive)
CCCCOc1ccc(C(=O)Nn2cnnc2)cc1	-2.48% (inactive)
C=CCN(CC=C)c1nc2ccccc2nc1C(C#N)C(=O)OC(C)C (stereo not given)	23.2% (inactive)
COc1ccccc1OCC(=O)Nc1ccc(S(=O)(=O)Nc2cc(C)nc(C)n2)cc1	5.4% (inactive)
CCN1CCc2c(C#N)c(N3CCOCC3)nc(NCc3ccccc3)c2C1	23.9% (inactive)
CCOC(=O)c1ccc(CC2S/C(=C(\C#N)C(C)=O)NC2=O)cc1 (stereo not given)	26.4% (inactive)
Fc1ccc2[nH]c3c(N4CCN(c5ccccc5)CC4)ncnc3c2c1	90.1% (active)
COC(=O)c1c(C)[nH]c(C(=O)OCc2ccc(F)cc2)c1C	13% (inactive)
CCCC(CCC(=O)Nc1ccc(C(=O)OC)cc1)C(=O)O (stereo not given)	5.31% (inactive)
CCCN(CCC)c1nc2ccccc2nc1C(C#N)C(=O)OC(C)COC (stereo not given)	52.1% (active)
CCCCCCCC(=O)OCC(=O)[C@@]1(O)CC[C@H]2[C@@H]3CCC4=CC(=O)CC[C@]4(C)[C@H]3[C@@H](O)C[C@@]21C	26.8% (inactive)
COc1ccc(Nc2cc(C)nc(-n3nc(C)cc3C)n2)cc1	66.2% (active)
COc1cccc(OCCN2CCN(c3ncnc4c3cnn4-c3ccccc3)CC2)c1	46.7% (inactive)
CCOc1ccc(C2=Nn3c(nnc3-c3ccccn3)SC2)cc1	42.3% (inactive)
CCCCn1c(O)c(C=NCCCN(C)C)c(=O)[nH]c1=O	-0.32% (inactive)
CCN(CC)CCCN1C(=O)C(=O)/C(=C(/O)c2ccc(Cl)cc2)C1c1ccccn1 (stereo not given)	-16.8% (inactive)
Cc1csc2nc(CSc3nc4ccccc4o3)cn12	29.3% (inactive)
COC(=O)C1=C(C)NC(C)=C(C(=O)OC)C1c1ccccc1[N+](=O)[O-]	47.5% (inactive)
CNCCCC1c2ccccc2C=Cc2ccccc21	60% (active)
O=C(Nc1ccc2c(c1)OCO2)c1cncc(Br)c1	4.86% (inactive)

Compound	growth inhibition
CC(C)C(=O)N1CCN(c2nc(-c3ccccc3)c3c(c2C#N)CC(C)(C)OC3)CC1	34.1% (inactive)
CC(=O)c1cc2c(=O)c3ccccc3oc2nc1C	-5.08% (inactive)
CC(=O)NC(=O)Nc1sc(=S)n(C)c1C	-19.1% (inactive)
NC(=O)C(c1ccccc1)C1CCCC1 (stereo not given)	2% (inactive)
Cc1ccc(-c2nn3c(-c4cccc(Cl)c4)nnc3s2)cc1	45% (inactive)
CCCCC(=O)O[C@]1(C(=O)CO)CC[C@H]2[C@@H]3CCC4=CC(=O)CC[C@]4(C)[C@H]3[C@@H](O)C[C@@]21C	21.6% (inactive)
COn1c(=S)[nH]c2ccccc2c1=O	3.49% (inactive)
CCN1CCc2c(C#N)c(N3CCCCC3)nc(N3CCOCC3)c2C1	4.36% (inactive)
O=c1[nH]c(=O)n([C@H]2C[C@H](O)[C@@H](CO)O2)cc1F	71% (active)
CCN(CC)CCNc1ncnc2c1[nH]c1ccc(OC)cc12	42.2% (inactive)
C=CCSc1nnc2n(-c3ccccc3OC)c(=O)c3c4c(sc3n12)CCC4	19.2% (inactive)
Oc1c(I)cc(Cl)c2cccnc12	68.5% (active)
O=C(O)C(O)c1ccco1 (stereo not given)	3.07% (inactive)
COC(=O)CCc1c(C)[nH]c(C(=O)OCc2ccccc2)c1C	3.52% (inactive)
CCN(CC)CCOC(=O)C(c1ccccc1)c1ccccc1	2.67% (inactive)
O=C(N(c1ccccc1)c1ccccc1)n1ccnc1	7.93% (inactive)
COC(=O)/C(=C1/Oc2cc(C)oc(=O)c2S1)C(F)(F)F	76.1% (active)
CCC(C(=O)Nc1nccs1)(C(F)(F)F)C(F)(F)F	12.8% (inactive)
N#Cc1c(N2CCOCC2)nc(N2CCCCC2)c2c1CCN(C1CCCCC1)C2	23.2% (inactive)
CCC(=O)Oc1ccc(C(CC)C(CC)c2ccc(OC(=O)CC)cc2)cc1 (stereo not given)	62.3% (active)

Compound	growth inhibition
COCc1n[nH]c(=S)n1-c1cccc2ccccc12	4.29% (inactive)
Cc1c(C(=O)O)c(=S)sn1CCOc1ccccc1	3.85% (inactive)
COc1cc2nc(N3CCN(C(=O)C4COc5ccccc5O4)CC3)nc(N)c2cc1OC (stereo not given)	91% (active)
CC(=O)C(=[N+]=[N-])C(=O)NCc1ccccc1	-2.8% (inactive)
C/C=C/c1ccccc1OCc1ccc(C(=O)O)o1	6.28% (inactive)
Cc1cc(NCCNC2=CC(=O)CCC2)nc2ccccc12	3.87% (inactive)
COc1cccc(N2CCN(c3ncnc4c3[nH]c3ccc(F)cc34)CC2C)c1 (stereo not given)	93% (active)
CCCCN(CCCC)c1nc2ccccc2nc1C(C#N)C(=O)NCCCOC (stereo not given)	9.29% (inactive)
Cc1cc(C)c2c(N)c(C(=O)c3ccccc3)oc2n1	19.9% (inactive)
CC(C)C(=O)N1CCN(c2nc(-c3ccccc3)c3c(c2C#N)CCCC3)CC1	68% (active)
Cn1c(=O)[nH]c(=O)c2c1nc(Br)n2CCSc1ncccn1	4.37% (inactive)
NC(=O)C1CCN(CCC(=O)Nc2ccc(Br)cc2)CC1	7.48% (inactive)
CCOC(=O)C1CCN(c2ncnc3c2cnn3-c2ccc(OC)cc2)CC1	4.94% (inactive)
CCOc1ccc(/C(O)=C2/C(=O)C(=O)N(CCN(C)C)C2c2ccccc2)cc1Cl (stereo not given)	-0.75% (inactive)
Cc1ccc(C(C)C)c(OCCNc2nc3c(c(=O)n(C)c(=O)n3C)n2C)c1	20.2% (inactive)
CCOC(=O)c1[nH]c2ccccc2c1N=CN(CC)CC	1.27% (inactive)
O=C(NCC(F)(F)F)Nc1nnc(C(F)(F)F)s1	17.9% (inactive)
O=c1c2c3c(sc2n2cnnc2n1Cc1ccccc1)CN(Cc1ccccc1)CC3	70.5% (active)
Cc1cc(=O)n2[nH]cnc2n1	4.42% (inactive)
COc1ccccc1-n1c(=O)c2c3c(sc2n2c(SC)nnc12)CCC3	6.85% (inactive)
